Test results from PubChem BioAssay (NCI).
Compounds without any hit were thinned out: in the full panel of roughly 83,000, 20% have a hit.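 Negative percent growth values reflect cell death: -40 means 40% of the cells present at the start died, and -100 means all died.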 Active and inactive are the calls of the source. How the source made its calls: active means growth percent below 10; inactive means the rest.

test system: MDA-MB-435 melanoma; test: NCI-60 one-dose screen, 48 h (100 = growth as untreated, 0 = no growth, -100 = all killed); settings: 10 µM

**Q.** `COc1cc2cc(C(=O)N3C[C@@H](CCl)c4c3cc(OC(=O)N3CCN(C)[C@@H]5CSSC[C@H]53)c3ccccc43)[nH]c2c(OC)c1OC` was tested. Which growth did it give?
**A.** The growth was -65.9% (active).

**Q.** `CC1=C(CCC=O)C2=C(C)C3(CC3)[C@@](C)(O)C(=O)C2=C1` was tested. Which growth did it give?
**A.** Its growth is -88.8% (active).

**Q.** With `COC(=O)C[C@](O)(CCC(C)C)C(=O)O[C@@H]1C(OC)=C[C@]23CCCN2CCc2cc4c(cc2[C@H]13)OCO4` as the compound, how does the growth read?
**A.** The growth was -84% (active).

**Q.** For `O=C(/C=C/c1ccc(Cl)cc1)c1nc2ccccc2n1Cc1ccc(F)cc1`, which growth is on record?
**A.** The growth was 12.1% (inactive).

**Q.** For `CC[C@]12C=CCN3CC[C@@]4(c5ccc(OC)cc5N(C)[C@H]4[C@@](O)(C(=O)OC)[C@@H]1OC(=O)CCC[P+](C1CCCCC1)(C1CCCCC1)C1CCCCC1)[C@@H]32`, which growth is on record?
**A.** Its growth is -80.1% (active).

**Q.** With `CC1=C2C(=C[C@@](C)(COP(=O)(Oc3ccccc3)Oc3ccccc3)[C@@H]2O)C(=O)[C@@](C)(O)C12CC2` as the compound, how does the growth read?
**A.** Its growth is -77.1% (active).

**Q.** With `CC(=O)Oc1ccccc1C(=O)NC([Se])=NC1CCCCC1` as the compound, how does the growth read?
**A.** Its growth is 8.85% (active).

**Q.** How did the growth turn out when `CCOP(=O)(CC(F)(F)C(F)(F)F)OCC` was run?
**A.** The growth was 18.4% (inactive).

**Q.** How did the growth turn out when `CC(C)C[C@H](NC(=O)CNC(=O)C[C@H]1O[C@@H]2OC3(C)CC[C@H]4[C@H](C)CC[C@@H]([C@H]1C)[C@@]24OO3)B(O)O` was run?
**A.** Its growth is -61.2% (active).

**Q.** `C[C@H]1[C@@H](Oc2ccc(-c3cn(-c4ccnc5cc(Cl)ccc45)nn3)cc2)O[C@@H]2OC3(C)CC[C@H]4[C@H](C)CC[C@@H]1[C@@]24OO3` was tested. Which growth did it give?
**A.** The growth was 35.6% (inactive).

**Q.** How did the growth turn out when `C[C@H]1[C@H](OC(=O)CCC(=O)N(CCCc2cn(-c3ccc([N+](=O)[O-])cc3)nn2)CCNc2ccnc3cc(Cl)ccc23)O[C@@H]2OC3(C)CC[C@H]4[C@H](C)CC[C@@H]1[C@@]24OO3` was run?
**A.** Its growth is 31.5% (inactive).

**Q.** With `COc1cc2cc(C(=O)N3C[C@@H](CCl)c4c3cc(OC(=O)N3CCN(C)[C@@H]5CSSC[C@@H]53)c3ccccc43)[nH]c2c(OC)c1OC` as the compound, how does the growth read?
**A.** The growth was -86.8% (active).

**Q.** Which growth does the source give for `COc1cc2cc(C(=O)N3C[C@@H](CCl)c4c3cc(OC(=O)N3CCN(C(=O)CCC(=O)N5CCN(C)CC5)[C@@H]5CSSC[C@@H]53)c3ccccc43)[nH]c2c(OC)c1OC` here?
**A.** The growth was 3.09% (active).

**Q.** With `COC(=O)c1ccc(-n2cc(CCCN(CCNc3ccnc4cc(Cl)ccc34)C(=O)CCC(=O)O[C@@H]3O[C@@H]4OC5(C)CC[C@H]6[C@H](C)CC[C@@H]([C@H]3C)[C@@]46OO5)nn2)cc1` as the compound, how does the growth read?
**A.** Its growth is 22.2% (inactive).

**Q.** With `O=C([Se]C1C=CCCC1)c1ccc(C(=O)[Se]C2C=CCCC2)s1` (centres undefined) as the compound, how does the growth read?
**A.** Its growth is -61.2% (active).

**Q.** For `O=C(/C=C/c1cccc(Br)c1)c1nc2ccccc2n1Cc1ccc(F)cc1`, which growth is on record?
**A.** The growth was 11.6% (inactive).

**Q.** Which growth does the source give for `CC[C@]12C=CCN3CC[C@@]4(c5ccc(OC)cc5N(C)[C@H]4[C@@](O)(C(=O)OC)[C@@H]1OC(=O)CCC[P+](c1ccc(C)cc1)(c1ccc(C)cc1)c1ccc(C)cc1)[C@@H]32` here?
**A.** The growth was -57.5% (active).

**Q.** With `O=C(NC([Se])=NC1CCCCC1)c1ccccc1` as the compound, how does the growth read?
**A.** The growth was 42.4% (inactive).

**Q.** With `O=C(/C=C/c1ccc(F)cc1)c1nc2ccccc2n1Cc1ccc(F)cc1` as the compound, how does the growth read?
**A.** The growth was -37.9% (active).

**Q.** How did the growth turn out when `O=C(/C=C/c1ccccc1)c1nc2ccccc2n1Cc1ccc(Br)cc1` was run?
**A.** Its growth is -27.9% (active).

**Q.** Which growth does the source give for `C=CC[Se]C(=O)c1cncc(C(=O)[Se]CC=C)c1` here?
**A.** The growth was -62.9% (active).

**Q.** Which growth does the source give for `COc1ccc(OC)c(/C=C/C(=O)c2nc3ccccc3n2Cc2ccc(F)cc2)c1` here?
**A.** The growth was -46.9% (active).

**Q.** Which growth does the source give for `O=C(/C=C/c1ccc(F)cc1)c1nc2ccccc2n1Cc1ccc(Br)cc1` here?
**A.** The growth was -74% (active).

**Q.** `CC[C@]12C=CCN3CC[C@@]4(c5ccc(OC)cc5N(C)[C@H]4[C@@](O)(C(=O)OC)[C@@H]1OC(=O)CCCC[P+](c1ccc(C)cc1)(c1ccc(C)cc1)c1ccc(C)cc1)[C@@H]32` was tested. Which growth did it give?
**A.** Its growth is -86.8% (active).

**Q.** Which growth does the source give for `CC(C)N=C([Se])NC(=O)c1cccs1` here?
**A.** Its growth is 37.4% (inactive).

**Q.** For `CC1=C(CCC=NNC(N)=O)C2=C(C)C3(CC3)[C@@](C)(O)C(=O)C2=C1`, which growth is on record?
**A.** The growth was -96.3% (active).

**Q.** How did the growth turn out when `Cc1ccc2[nH]c(=S)n(-c3ccc(F)cc3)c(=O)c2c1` was run?
**A.** Its growth is 104% (inactive).

**Q.** With `C#CC[Se]C(=O)c1ccc2n[se]nc2c1` as the compound, how does the growth read?
**A.** The growth was 85.9% (inactive).

**Q.** Which growth does the source give for `CC1=C(COCCOC(=O)c2ccc(S(=O)(=O)F)cc2)C2=C(C)C3(CC3)[C@@](C)(O)C(=O)C2=C1` here?
**A.** The growth was 3.24% (active).

**Q.** How did the growth turn out when `CC12CCC3(CCC(=O)NCCCNc4ccnc5cc(Cl)ccc45)[C@@](C)(OO[C@]3(C)O1)O2` was run?
**A.** The growth was 18.3% (inactive).

**Q.** `O=C(/C=C/c1ccc(Br)cc1)c1nc2ccccc2n1Cc1ccc(Br)cc1` was tested. Which growth did it give?
**A.** Its growth is -38.5% (active).

**Q.** For `COC(=O)CCn1c(-c2ccc(-n3cc(-c4ccc(O[C@H]5O[C@@H]6OC7(C)CC[C@H]8[C@H](C)CC[C@@H]([C@H]5C)[C@@]68OO7)cc4)nn3)cc2)nc2ccccc21`, which growth is on record?
**A.** Its growth is 24.5% (inactive).

**Q.** For `CC1=C(C=O)C2=C(C)C3(CC3)[C@@](C)(O)C(=O)C2=C1`, which growth is on record?
**A.** Its growth is -35.2% (active).

**Q.** With `N#C[Se]CC(=O)Nc1cccc(C(F)(F)F)c1` as the compound, how does the growth read?
**A.** Its growth is -18.1% (active).

**Q.** How did the growth turn out when `CCC[Se]C(=O)c1ccc(C(=O)[Se]CCC)s1` was run?
**A.** The growth was -61% (active).

**Q.** For `C[C@H]1[C@@H](CC(=O)N[C@@H](Cc2coc3ccccc23)B(O)O)O[C@@H]2OC3(C)CC[C@H]4[C@H](C)CC[C@@H]1[C@@]24OO3`, which growth is on record?
**A.** Its growth is -53.8% (active).

**Q.** Which growth does the source give for `O=C(/C=C/c1ccco1)c1nc2ccccc2n1Cc1ccc(F)cc1` here?
**A.** Its growth is 77% (inactive).

**Q.** `COC(=O)C[C@](O)(CCC(C)C)C(=O)O[C@H]1C(OC)=C[C@@]23CCCN2CCc2cc4c(cc2[C@@H]13)OCO4` was tested. Which growth did it give?
**A.** Its growth is -32.6% (active).

**Q.** With `C[C@H]1[C@H](OC(=O)CCC(=O)N(CCCc2cn(-c3ccc(C#N)cc3)nn2)CCNc2ccnc3cc(Cl)ccc23)O[C@@H]2OC3(C)CC[C@H]4[C@H](C)CC[C@@H]1[C@@]24OO3` as the compound, how does the growth read?
**A.** The growth was 28.8% (inactive).
